Mot1-301 SUMO: blocks SUMOylation pathway, rescuing yeast Mot1-301 growth; S. cerevisiae Mot1-301 growth rescue, ATP luminescence, 38.5C; percent above DMSO median, 100 means doubled; growth rescue, % at 18.8 µM; actives 1% (n = 320,000); AID 2716;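 active means every valid replicate shows activation above 250% relative to neutral control wells; inactive means the rest, any valid replicate at or below 250%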
SKN-1 block: C. elegans SKN-1 inhibition; C. elegans VP596 Pgst-4::GFP/RFP ratio, acrylamide-induced, 24 h; inhibition, % at 21.8 µM; actives 0.49% (n = 360,000); AID 624304;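 active means interference check ratio from 0.5 to 1.5 plus GFP to RFP signal ratio inhibition reaching or exceeding a fixed threshold, cut at about 30% in these data, passing the limit was not always enough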
Efflux pump mplx: blocks antifungal efflux pumps in multiplex yeast assay | S. cerevisiae Candida pump triplex, Nile Red efflux | inhibition, % at 10 µM | actives 0.44% (n = 330,000) | AID 485275;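 active means plate passing quality check with inhibition over a set limit, or well fluorescence over plate mean plus 4 SD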;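 further: Nile Red retained in pooled yeast measured as flow cytometry median fluorescence; higher means more Nile Red kept so more efflux inhibition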
HGIII-sPLA2 inh: Blocks human group III sPLA2 activity. actives 0.56% (n = 370,000). inhibition, % at 12.2 µM. QFRET BODIPY PC-A2 liposome hydrolysis, fluorescence. AID 743126. Q9NZ20;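 active means inhibition above mean plus 3 SD of compounds lying within the high and low control bounds, cut at about 19% in these data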
Target sequence (Q9NZ20 whole entry, looked up): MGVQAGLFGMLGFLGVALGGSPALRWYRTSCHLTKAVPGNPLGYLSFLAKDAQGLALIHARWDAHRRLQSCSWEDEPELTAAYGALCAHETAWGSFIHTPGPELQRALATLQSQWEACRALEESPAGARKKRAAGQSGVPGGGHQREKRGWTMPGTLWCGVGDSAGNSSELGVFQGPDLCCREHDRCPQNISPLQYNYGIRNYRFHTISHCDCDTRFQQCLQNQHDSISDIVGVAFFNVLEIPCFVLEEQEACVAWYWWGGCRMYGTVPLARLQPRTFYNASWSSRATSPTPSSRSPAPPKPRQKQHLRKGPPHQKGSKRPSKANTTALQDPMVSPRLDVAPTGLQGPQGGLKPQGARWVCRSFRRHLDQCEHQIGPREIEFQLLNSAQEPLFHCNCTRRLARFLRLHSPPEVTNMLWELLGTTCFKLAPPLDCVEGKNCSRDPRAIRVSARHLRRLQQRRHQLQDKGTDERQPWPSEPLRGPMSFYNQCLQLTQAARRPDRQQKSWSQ
Cmpd fluor yeast: compound fluorescence in yeast efflux pump counter-screen; shares compounds with Efflux pump mplx; S. cerevisiae AD/pABC3, flow cytometry; fluorescence ratio to DMSO, % at 10 µM; actives 4% (n = 1,700); AID 588517;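 active means fluorescence ratio to DMSO above its plate's cutoff, the plate mean ratio plus 5 SD, cut at about 210% in these data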;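 further: unstained yeast with no Nile Red so the signal is compound autofluorescence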
CaMdr1 efflux inh: inhibitors of Candida albicans Mdr1 efflux pump; shares compounds with Efflux pump mplx; actives 1% (n = 1,700); inhibition, % at 10 µM; S. cerevisiae AD/CaMDR1, Nile Red efflux, flow cytometry; in the data active means inhibition above about 26%;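 further: higher means more Nile Red retained so more efflux inhibition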
CaCdr2 efflux inh: inhibitors of Candida albicans Cdr2 efflux pump. shares compounds with Efflux pump mplx. S. cerevisiae AD/CaCDR2, Nile Red retention, flow cytometry. actives 4% (n = 1,700). Nile Red retention ratio vs DMSO, % at 10 µM; in the data active means Nile Red retention ratio vs DMSO above about 190%;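 further: higher ratio means more blocking of Cdr2 efflux of the dye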
CaCdr1 efflux inh: inhibitors of Candida albicans Cdr1 efflux pump; shares compounds with Efflux pump mplx; S. cerevisiae AD/CaCDR1, Nile Red efflux, flow cytometry; inhibition, % at 10 µM; actives 1% (n = 1,700);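 active means inhibition above the screen-wide mean plus twice its standard deviation, cut at about 32% in these data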
Hits are given with their value; 0 = inactive; - = not tested or not shown; + = active, no number. Rows were chosen to be rich in hits. Some 2.2% of all compounds tested hit in one or more screens of this group.

SMILES	Mot1-301 SUMO	SKN-1 block	Efflux pump mplx	HGIII-sPLA2 inh	Cmpd fluor yeast	CaMdr1 efflux inh	CaCdr2 efflux inh	CaCdr1 efflux inh
CCCCc1nnc(NC(=O)COc2ccc3c(C)cc(=O)oc3c2)s1	0	-	0	0	0	0	0	0
CCCCCCCCCCCCCCCC[N+](C)(C)CCN(Cc1ccc(OC)cc1)c1ncccn1	0	59	2.4	-	0	0	0	0
Cc1c(/C=N/O)c2ccccn2c1C(=O)c1ccc(F)cc1	0	0	1.7	0	0	0	0	0
O=C(/C=C/c1ccc(Cl)cc1Cl)NC(=S)Nc1ccc(CN2CCOCC2)cc1	0	0	0	0	-	-	-	-
O=C(O)c1cccc(COc2ccc3c(c2)CCC3)c1	0	0	0	0	-	-	-	-
CCOC(=O)[C@H]1[C@H]2COc3ccc(Br)cc3[C@@H]2N2C(=O)c3cc(F)c(F)cc3NC(=O)[C@@]12C	0	0	-	0	-	-	-	-
CCOc1cc2sc(N3CCC(C(=O)NCCCN4CCCC4=O)CC3)nc2cc1Br	0	0	0	0	-	-	-	-
C[C@H]1O[C@@H](O[C@H]2CC[C@@]3(C)C(CC[C@]4(C)C3C=CC3=C5CC(C)(C)CC[C@]5(CO)[C@H](O)C[C@]34C)[C@]2(C)CO)[C@H](O)[C@@H](O[C@@H]2O[C@H](CO)[C@@H](O)[C@H](O)[C@H]2O)[C@H]1O (some centres not stated)	0	0	1.7	0	0	0	0	0
Cc1ccc(Sc2nc3c(c(=O)[nH]c(=O)n3C)n2CCc2ccccc2)cc1	0	0	0	0	-	-	-	-
O=C1/C(=C/c2ccc(O)c(O)c2)Oc2cc(O)ccc21	0	0	2.4	0	0	0	0	0
C[C@H]1COc2cccc(N3CCC[C@@H]3CO)c2S(=O)(=O)N1	-	0	-	0	-	-	-	-
COc1ccc(OC)c(CNn2c(-c3cccc(C)c3)nc3ccccc3c2=O)c1	0	0	0.7	0	0	0	0	0
COc1ccc(-c2ccc3c(n2)CCCN3S(=O)(=O)c2ccc(F)cc2)cc1	-	-	-	0	-	-	-	-
FC(F)(F)c1ccc(C2NCCc3sccc32)cc1 (configuration not stated)	0	0	0	0	-	-	-	-
CCc1ccc(CN(C)Cc2c(C(=O)N3CCOCC3)nc3c(C)cccn23)nc1	-	0	-	0	-	-	-	-
COc1ccc(S(=O)(=O)N2CCOC2CNC(=O)C(=O)NCc2ccc(F)cc2)cc1OC (configuration not stated)	0	0	0	0	0	0	0	0
O=C(COC(=O)c1ccc(Cl)nc1)NC(=O)c1ccccc1	0	0	0.6	0	0	0	0	0
O=C(CSc1ccccc1)Nc1ccc(N2CCOCC2)cc1	0	0	0	0	-	-	-	-
N#Cc1cc(C(=O)c2cc(F)ccc2O)cn(-c2nccs2)c1=O	0	0	6.7	0	210	0	0	0
CCCN(CCC)C(=O)Cn1c(=O)n(CCCCCC(=O)Nc2ccccc2)c(=O)c2sccc21	0	0	19	0	0	0	0	0
COc1cc(C(=O)NC2CC(C)(C)Cc3c2cnn3-c2ccccc2)cc(OC)c1OC (configuration not stated)	0	0	0	0	-	-	-	-
CCN(CC)c1ccc(C(=O)NNC(=O)CCl)cc1	0	0	0	0	-	-	-	-
CCOc1ccc(NC(=O)N2CCC(n3c(=O)[nH]c4ccccc43)CC2)cc1	0	0	0.8	0	0	0	0	0
c1ccc(-c2cnc(-c3ccccn3)nn2)cc1	0	0	0	0	-	-	-	-
CCOC(=O)C1CCCN(C(=O)C(CCSC)NC(=O)COc2ccccc2)C1 (configuration not stated)	-	0	-	0	-	-	-	-
SMILES	Mot1-301 SUMO	SKN-1 block	Efflux pump mplx	HGIII-sPLA2 inh	Cmpd fluor yeast	CaMdr1 efflux inh	CaCdr2 efflux inh	CaCdr1 efflux inh
CCOc1cc2[nH]c(=S)n(CCC(=O)NCc3ccc(OC)cc3)c(=O)c2cc1OCC	0	0	0.4	0	0	0	0	0
Cc1ccc(-n2c(Cc3cccs3)nnc2SCC(=O)Nc2ccc(F)c(F)c2)cc1	0	0	0	-	0	0	0	0
COc1cccc(C(=O)NC2CC(C)(C)Cc3c2cnn3-c2cccc(F)c2)c1OC (configuration not stated)	0	0	0	0	0	0	0	0
CC(=O)C1=C(C)Nc2ncnn2C1c1ccc(O)cc1 (configuration not stated)	0	0	0	0	-	-	-	-
CCCSc1cc(N2CCCC2)nc(-c2ccccc2)n1	0	0	0	0	+	0	0	0
O=C(CN1CCN(Cc2ccc3c(c2)OCO3)CC1)Nc1ccc2c(c1)OCO2	0	0	0	0	-	-	-	-
Nc1ccn([C@@H]2O[C@H](C(=O)N[C@H](Cc3ccccc3)C(=O)NCC(=O)N3CCOCC3)[C@@H](O)[C@H]2O)c(=O)n1	-	-	-	0	-	-	-	-
COc1cc2c(c(OC)c1OC)CC(=O)N(C)CC2	0	0	0	0	-	-	-	-
COc1cc2c(cc1OC)CN(C(=S)Nc1cccc(Cl)c1C)CC2	0	0	0.7	0	0	0	0	0
Cc1nnc(NC(=O)CCN2C(=O)C3CC=CCC3C2=O)s1 (configuration not stated)	-	0	-	0	-	-	-	-
Cc1ccc(C(=O)NC2CCCCN(C(C)C)C2=O)cc1 (configuration not stated)	-	-	-	0	-	-	-	-
CCOC(=O)[C@H]1[C@H]2COc3cc(OC)ccc3[C@@H]2N2C(=O)c3cc(C)ccc3NC(=O)[C@@]12C	0	0	-	0	-	-	-	-
CN(C)S(=O)(=O)c1cccc(NC(=S)N/N=C/c2cccc(O)c2)c1	0	0	0	0	-	-	-	-
CCCn1nc(C(=O)Nc2ccc3nc(N4CCOCC4)sc3c2)ccc1=O	-	0	-	0	-	-	-	-
O=C(Cc1ccccc1)NN1C(=O)/C(=C/c2ccc(C(=O)O)cc2)SC1=S	0	0	0	0	0	0	0	0
CC1=C(C(=O)N(C)C)CC(CC(=O)NC2CCCCC2)C(=O)N1CCC1=CCCCC1 (configuration not stated)	-	0	-	0	-	-	-	-
CC1=C(C(=O)N2CCOCC2)CC(CC(=O)NCCCN(C)C)C(=O)N1Cc1ccc(F)cc1 (configuration not stated)	-	0	-	0	-	-	-	-
O=C(NC1CCCC1)C(c1ccncc1)N(C(=O)c1ccco1)c1ccccc1 (configuration not stated)	0	0	0.6	0	0	0	0	0
CCCC(=O)Nc1ccc(C(=O)NNC(=O)c2cccs2)cc1	0	0	11	-	0	0	0	0
CSCCC(NC(=O)c1ccccc1Cl)C(=O)N1CCN(C(c2ccccc2)c2ccccc2)CC1 (configuration not stated)	0	0	0.5	0	0	0	0	0
COC(=O)C1=C(C)Nc2c(c(=O)n(C)c(=O)n2C)C1c1ccc(Cl)cc1 (configuration not stated)	0	0	22	0	0	0	0	0
CC1=CNC(=O)CC(C)(C)C1	-	0	-	-	-	-	-	-
COc1cccc(Nc2nc(C(N)CC(C)C)cs2)n1 (configuration not stated)	-	0	-	0	-	-	-	-
CCN(CC)C(=O)[C@H]1C[C@H](CC(=O)NC(C)(C)C)C(=O)N2CCc3c([nH]c4ccc(Cl)cc34)[C@]12C	-	0	0	0	-	-	-	-
O=C(NCCCN1CCOCC1)c1cc(Cl)ccc1OCc1ccccc1	0	0	0	0	-	-	-	-
COc1ccc(C2CC(=O)C(c3ccc(C(F)(F)F)cc3)=CN2Cc2ccccc2)cc1 (configuration not stated)	-	-	-	0	-	-	-	-

From PubChem
